Experimental data from ChEMBL document CHEMBL4513216, “Probing the Open Global Health Chemical Diversity Library for Multistage-Active Starting Points for Next-Generation Antimalarials” (ACS Infect Dis, 2020).
Out of some 68,000 compounds screened, about 2,700 (4%) showed an effect of 50% or more. The list comes from a sample in which strong results are over-represented; it also holds similar structures and randomly drawn compounds.

The compounds below were run on Plasmodium berghei (assay: Screen against P. berghei liver stage (PbLuc), transformed with Luciferase, at 2uM). Conditions: tested at 2 uM.
Type: functional, HepG2

Structure (SMILES) | INHIBITION [%]
COc1ccc(CNC(=O)c2ccc(Br)cn2)cc1 | 21.97
O=C1NCCCc2c1oc1ccc(O)c(CN3CCOCC3)c21 | 10.49
COc1cccc(CN(Cc2ccco2)Cc2[nH]cnc2C)c1 | 28.07
c1nc(N2CCCC2)ncc1CN1CCCC(CN2CCCCC2)C1 (stereo unspecified) | 52.45
COCCN1CCOCC12CCN(C(=O)c1cccnc1)CC2 | 0.91
Cc1cccc(CN2C[C@@H]3COC[C@]3(CNC(=O)c3ccsc3)C2)n1 | -26.88
CNc1[nH]nc(N)c1NC(=O)c1ccccc1 | -11.22
Cc1cc(C)c(CNC(=O)NC(C)c2ccc3c(c2)CCC3)c(=O)[nH]1 (stereo unspecified) | 50.05
COc1ccc(CNC(C)c2ccc3[nH]c(=O)[nH]c3c2)cc1 (stereo unspecified) | 3.9
CCN(C)S(=O)(=O)N1C[C@H]2CC[C@@H](C1)N(Cc1cscn1)C2=O | 48.21
Cc1cccc(C(=O)N2CCN(C)CC2)c1NC(=O)c1ccncc1 | 29.22
Cc1ccnc(C2CCN(C(=O)CCn3ncc4ccccc43)C2)n1 (stereo unspecified) | 72.83
Cc1ccn2ncc(C(=O)N3CCCC(n4ccnc4C)C3)c2n1 (stereo unspecified) | 56.02
CN(C)C(=O)N1Cc2nnn(C)c2C(COCc2cccnc2)C1 (stereo unspecified) | -16.25
CN(C)CC(=O)N1Cc2ncn(C)c2C(COCC2CCOCC2)C1 (stereo unspecified) | 6.8
Cc1cnn(C2CCCN(C(=O)c3sccc3-n3cnnn3)C2)c1 (stereo unspecified) | 51.21

Structure (SMILES) | INHIBITION [%]
CCOc1cc(CN[C@@H]2COC[C@H]2Cc2cc(C)no2)ccc1O | 33.64
N#Cc1ccc(SCCC(=O)O)cc1 | 1.8
Cc1nn2c(nc1=O)-c1ccccc1NC2C(=O)O (stereo unspecified) | 24.05
NC(=O)CN1CCCCC1c1nc(N)ncc1-c1cccc(F)c1 (stereo unspecified) | 18.64
Cc1cc(-c2c(C)c(-c3cnn(C)c3)nc(N)c2C#N)oc1C | 23.43
CC(C)c1nc(CNc2ccc(CCO)cc2)cs1 | 2.76
Cc1nccn1C1CCCN(C(=O)c2cc3ccccc3[nH]2)C1 (stereo unspecified) | -43.41
Cc1nc(N[C@H]2COC[C@@H]2N2CCCCC2)c2c(C)nn(C)c2n1 | -11.88
CCc1nnc(NC(=O)c2c3c(nn2C2CCS(=O)(=O)C2)CCC3)s1 (stereo unspecified) | 58.53
COc1ccccc1C(C)CC(=O)N1CCN(S(N)(=O)=O)CC1 (stereo unspecified) | 50.46
NC(=O)CN1CC2(CCC1=O)CCN(Cc1ccc(Cl)c(F)c1)CC2 | 23.63
CO[C@@H]1CCN(Cc2nccs2)C[C@@H]1Cc1cccc(C)c1 | 10.17
COC(=O)C(C)(C)NC(=O)c1cnc(Cc2ccc(F)cc2)s1 | -32.82
O=C(Nc1cnc2n1CCCC2)c1cccc(-n2cnnc2)c1 | 50.91
O=C(NC1CCC1)C1=NOC2(CCN(Cc3ccc(F)cc3)C2)C1 (stereo unspecified) | 34.13
